Reference: the supplement of paper PMC10849652
Targets with a hit are over-represented here; the source holds about 7,900 in all. About 0.6% of all pairs of compound and target were hits.

Columns and labels:
Experiment in all cases: log2 fold change, soluble protein after heating vs DMSO (PISA); higher = thermal stabilisation; K562 cells, 10 uM, 30 min; active = over 0.2 and 3.5 SD of the protein, either way, in both replicates (recomputed)
[1] = compound: COC1=CC=C(C=C1)CN2C=CC3=C2C=C(C=C3)C(=O)NO
How it was run: (§1)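 Quantification of soluble protein used TMTpro 16plex LC-MS/MS, with channel sums equalised. Samples were the supernatant after 21,000xg for 90 min of pooled aliquots from K562 cells (2×10^6 cells/mL) treated with 10 μM compound for 30 min, heated for 3 min over 48°C-58°C, and extracted in PBS with 0.5% NP-40 at 4°C. Values, from duplicates, describe thermal stability against control samples on a log2 fold-change scale.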

filanesib = compound: CON(C)C(=O)N1N=C(c2cc(F)ccc2F)S[C@@]1(CCCN)c1ccccc1 [filanesib]
How it was run: as §1

zotarolimus = compound: CO[C@H]1C[C@@H]2CC[C@@H](C)[C@@](O)(O2)C(=O)C(=O)N2CCCC[C@H]2C(=O)O[C@H]([C@H](C)C[C@@H]2CC[C@H](n3cnnn3)[C@H](OC)C2)CC(=O)[C@H](C)/C=C(\C)[C@@H](O)[C@@H](OC)C(=O)[C@H](C)C[C@H](C)/C=C/C=C/C=C/1C [zotarolimus]
How it was run: as §1

idasanutlin = compound: COc1cc(C(=O)O)ccc1NC(=O)[C@@H]1N[C@@H](CC(C)(C)C)[C@](C#N)(c2ccc(Cl)cc2F)[C@H]1c1cccc(Cl)c1F [idasanutlin]
How it was run: as §1

alisertib = compound: COc1cc(Nc2ncc3c(n2)-c2ccc(Cl)cc2C(c2c(F)cccc2OC)=NC3)ccc1C(=O)O [alisertib]
How it was run: as §1

[2] = compound: COc1cc2nc(-c3cc(F)ccc3O)nc(N[C@@H]3CNC[C@H]3C(C)(C)O)c2cc1OC
How it was run: as §1

gefitinib = compound: COc1cc2ncnc(Nc3ccc(F)c(Cl)c3)c2cc1OCCCN1CCOCC1 [gefitinib]
How it was run: as §1

[3] = compound: COc1cccc2cc(-c3nc([C@H]4CC[C@H](C(=O)O)CC4)n4ncnc(N)c34)[nH]c12
How it was run: as §1

lapatinib = compound: CS(=O)(=O)CCNCc1ccc(-c2ccc3ncnc(Nc4ccc(OCc5cccc(F)c5)c(Cl)c4)c3c2)o1 [lapatinib]
How it was run: as §1

pictilisib = compound: CS(=O)(=O)N1CCN(Cc2cc3nc(-c4cccc5[nH]ncc45)nc(N4CCOCC4)c3s2)CC1 [pictilisib]
How it was run: as §1

Measured: log2 fold change

ANKZF1 (UniProt Q9H8Y5)
inactive: [1] -0.005 | filanesib 0.249 | zotarolimus 0.048 | idasanutlin 0.235 | alisertib -0.034 | [2] 0.042 | gefitinib -0.001 | [3] -0.022 | lapatinib -0.046 | pictilisib -0.002

AMFR (UniProt Q9UKV5)
inactive: [1] -0.048 | filanesib -0.066 | zotarolimus -0.017 | idasanutlin 0.037 | alisertib -0.012 | [2] -0.136 | gefitinib 0.071 | [3] 0.016 | lapatinib 0.003 | pictilisib -0.093

AP2M1 (UniProt Q96CW1)
UniProt Q96CW1, sequence (Q96CW1 whole entry, looked up): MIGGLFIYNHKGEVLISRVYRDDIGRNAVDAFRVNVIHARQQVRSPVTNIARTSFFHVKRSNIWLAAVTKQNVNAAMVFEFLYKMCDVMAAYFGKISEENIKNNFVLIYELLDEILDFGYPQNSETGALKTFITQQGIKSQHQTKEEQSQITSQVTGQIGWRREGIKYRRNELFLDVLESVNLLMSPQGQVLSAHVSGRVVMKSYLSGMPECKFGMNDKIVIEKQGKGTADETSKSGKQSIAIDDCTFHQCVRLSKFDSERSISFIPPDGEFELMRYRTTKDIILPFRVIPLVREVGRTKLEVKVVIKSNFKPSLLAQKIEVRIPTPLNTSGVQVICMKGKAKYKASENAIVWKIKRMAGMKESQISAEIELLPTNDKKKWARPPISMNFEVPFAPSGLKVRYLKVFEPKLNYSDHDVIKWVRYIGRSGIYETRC
inactive: [1] -0.008 | filanesib 0.048 | zotarolimus 0.017 | idasanutlin -0.018 | alisertib -0.06 | [2] 0.01 | gefitinib 0.032 | [3] 0.01 | lapatinib 0.014 | pictilisib -0.021

ARAF (UniProt P10398)
inactive: [1] 0 | filanesib -0.022 | zotarolimus 0.06 | idasanutlin 0.006 | alisertib 0.076 | gefitinib 0.076 | [3] 0.06 | lapatinib 0.076 | pictilisib -0.175
active: [2] -0.274

ARMC10 (UniProt Q8N2F6)
UniProt Q8N2F6, sequence (Q8N2F6 whole entry, looked up): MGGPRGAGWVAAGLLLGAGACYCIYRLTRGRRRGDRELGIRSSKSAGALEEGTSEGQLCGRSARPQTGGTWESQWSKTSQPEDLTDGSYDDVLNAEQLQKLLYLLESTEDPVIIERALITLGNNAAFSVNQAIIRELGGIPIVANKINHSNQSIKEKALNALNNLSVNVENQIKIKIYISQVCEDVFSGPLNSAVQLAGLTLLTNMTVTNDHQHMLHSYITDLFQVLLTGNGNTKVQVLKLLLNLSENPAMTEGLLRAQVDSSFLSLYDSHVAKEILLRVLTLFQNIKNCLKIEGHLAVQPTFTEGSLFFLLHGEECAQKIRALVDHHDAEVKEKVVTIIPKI
inactive: [1] 0.011 | filanesib 0.046 | zotarolimus 0.107 | idasanutlin -0.092 | alisertib -0.039 | [2] 0.117 | gefitinib 0.004 | [3] -0.133 | lapatinib -0.01 | pictilisib 0.07

ATL2 (UniProt Q8NHH9)
inactive: [1] -0.006 | filanesib -0.03 | zotarolimus 0.026 | idasanutlin -0.052 | alisertib 0.008 | [2] 0.148 | gefitinib 0.016 | [3] 0.034 | lapatinib -0.039 | pictilisib 0.003

BID isoform 2 (UniProt P55957)
inactive: [1] 0.045 | filanesib 0.016 | zotarolimus 0.08 | idasanutlin 0.016 | alisertib -0.045 | [2] -0.006 | gefitinib 0 | [3] 0.089 | lapatinib 0.005 | pictilisib 0.038

ATAD3B (UniProt Q5T9A4)
UniProt Q5T9A4, sequence (Q5T9A4 whole entry, looked up): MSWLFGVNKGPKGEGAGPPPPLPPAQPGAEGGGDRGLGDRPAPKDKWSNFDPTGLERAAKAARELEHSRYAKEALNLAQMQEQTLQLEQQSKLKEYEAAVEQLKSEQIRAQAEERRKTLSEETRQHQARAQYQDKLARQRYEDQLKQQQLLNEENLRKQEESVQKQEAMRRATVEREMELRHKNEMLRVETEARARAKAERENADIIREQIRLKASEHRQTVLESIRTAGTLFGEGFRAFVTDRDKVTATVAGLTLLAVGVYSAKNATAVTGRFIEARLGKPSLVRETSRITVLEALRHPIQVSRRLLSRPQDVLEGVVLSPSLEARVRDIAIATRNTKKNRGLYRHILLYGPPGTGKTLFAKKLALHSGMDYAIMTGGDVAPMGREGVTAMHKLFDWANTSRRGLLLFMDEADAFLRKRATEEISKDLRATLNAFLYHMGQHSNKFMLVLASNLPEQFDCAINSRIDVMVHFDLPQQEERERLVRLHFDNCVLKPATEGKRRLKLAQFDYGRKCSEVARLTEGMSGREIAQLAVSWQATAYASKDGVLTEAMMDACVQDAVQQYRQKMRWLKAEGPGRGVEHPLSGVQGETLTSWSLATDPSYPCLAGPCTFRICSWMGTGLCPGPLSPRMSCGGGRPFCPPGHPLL
inactive: [1] -0.035 | filanesib 0.089 | zotarolimus -0.064 | idasanutlin 0.081 | alisertib 0.193 | [2] -0.138 | gefitinib -0.134 | [3] -0.136 | lapatinib -0.047 | pictilisib -0.161

ACAP2 (UniProt Q15057)
UniProt Q15057, sequence (Q15057 whole entry, looked up): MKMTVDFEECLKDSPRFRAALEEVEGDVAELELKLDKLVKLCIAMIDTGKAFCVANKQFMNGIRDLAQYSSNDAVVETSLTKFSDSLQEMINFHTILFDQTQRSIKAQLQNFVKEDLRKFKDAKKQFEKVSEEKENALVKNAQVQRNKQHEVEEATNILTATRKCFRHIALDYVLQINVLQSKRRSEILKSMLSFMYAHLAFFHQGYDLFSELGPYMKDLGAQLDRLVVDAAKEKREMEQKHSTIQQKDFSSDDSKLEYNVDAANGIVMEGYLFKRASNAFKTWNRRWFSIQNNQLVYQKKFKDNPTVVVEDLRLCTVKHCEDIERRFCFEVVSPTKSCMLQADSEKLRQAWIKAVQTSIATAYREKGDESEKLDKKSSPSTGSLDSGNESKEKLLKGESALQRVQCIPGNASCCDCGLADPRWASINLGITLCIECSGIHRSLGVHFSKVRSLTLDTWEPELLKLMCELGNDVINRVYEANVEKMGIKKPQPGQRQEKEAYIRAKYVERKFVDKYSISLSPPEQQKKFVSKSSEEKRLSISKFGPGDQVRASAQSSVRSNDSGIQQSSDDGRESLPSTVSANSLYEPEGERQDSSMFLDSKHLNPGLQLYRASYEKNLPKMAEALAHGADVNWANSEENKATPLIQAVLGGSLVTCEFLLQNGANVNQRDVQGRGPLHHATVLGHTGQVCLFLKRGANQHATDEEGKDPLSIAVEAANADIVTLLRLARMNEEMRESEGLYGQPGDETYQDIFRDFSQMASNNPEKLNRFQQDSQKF
inactive: [1] -0.001 | filanesib 0.119 | zotarolimus 0.01 | idasanutlin -0.047 | alisertib 0.011 | gefitinib 0.02 | [3] 0.014 | lapatinib 0.015 | pictilisib -0.059
active: [2] 0.283

AP2A2 isoform 2 (UniProt O94973)
inactive: [1] 0.009 | filanesib 0.064 | zotarolimus 0.003 | idasanutlin 0.022 | alisertib -0.095 | [2] 0.083 | gefitinib 0.027 | [3] 0 | lapatinib 0.01 | pictilisib -0.002

ATAD1 (UniProt Q8NBU5)
inactive: [1] 0.009 | filanesib -0.045 | zotarolimus 0.087 | idasanutlin -0.046 | alisertib -0.037 | [2] -0.014 | gefitinib 0.003 | [3] -0.029 | lapatinib 0.007 | pictilisib 0.012

BLVRB (UniProt P30043)
inactive: [1] 0.113 | filanesib -0.073 | zotarolimus 0.024 | idasanutlin -0.045 | alisertib -0.07 | [2] 0.045 | gefitinib 0.061 | [3] 0.015 | lapatinib 0.071 | pictilisib 0.037

ARL6IP6 (UniProt Q8N6S5)
UniProt Q8N6S5, sequence (Q8N6S5 whole entry, looked up): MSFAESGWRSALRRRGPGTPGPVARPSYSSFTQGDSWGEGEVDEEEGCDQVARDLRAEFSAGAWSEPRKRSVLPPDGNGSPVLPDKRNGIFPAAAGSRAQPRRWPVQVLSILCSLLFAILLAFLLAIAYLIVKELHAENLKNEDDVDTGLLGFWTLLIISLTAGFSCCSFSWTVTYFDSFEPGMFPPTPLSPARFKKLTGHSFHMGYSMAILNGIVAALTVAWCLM
inactive: [1] -0.113 | filanesib -0.014 | zotarolimus -0.03 | idasanutlin -0.088 | alisertib 0.004 | [2] -0.042 | gefitinib -0.021 | [3] 0.036 | lapatinib 0.004 | pictilisib 0.005

ATOX1 (UniProt O00244)
UniProt O00244, sequence (O00244 whole entry, looked up): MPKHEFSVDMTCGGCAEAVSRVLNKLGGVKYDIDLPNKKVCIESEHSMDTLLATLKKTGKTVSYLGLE
inactive: filanesib -0.122 | zotarolimus 0.113 | idasanutlin -0.096 | alisertib -0.062 | [2] -0.388 | gefitinib -0.036 | [3] -0.07 | lapatinib 0.314 | pictilisib -0.015
active: [1] 0.471

APH1A (UniProt Q96BI3)
UniProt Q96BI3, sequence (Q96BI3 whole entry, looked up): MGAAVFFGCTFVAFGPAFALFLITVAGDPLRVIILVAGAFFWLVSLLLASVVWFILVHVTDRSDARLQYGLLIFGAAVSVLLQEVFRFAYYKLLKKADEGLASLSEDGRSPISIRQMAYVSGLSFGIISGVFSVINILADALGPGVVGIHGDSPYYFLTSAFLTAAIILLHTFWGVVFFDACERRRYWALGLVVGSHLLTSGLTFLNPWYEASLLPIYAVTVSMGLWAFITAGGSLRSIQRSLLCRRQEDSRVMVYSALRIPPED
inactive: [1] 0.101 | filanesib -0.039 | zotarolimus -0.062 | idasanutlin 0.005 | alisertib -0.228 | [2] -0.236 | gefitinib 0.043 | [3] 0.059 | lapatinib 0.091 | pictilisib 0.013

BLOC1S3 (UniProt Q6QNY0)
UniProt Q6QNY0, sequence (Q6QNY0 whole entry, looked up): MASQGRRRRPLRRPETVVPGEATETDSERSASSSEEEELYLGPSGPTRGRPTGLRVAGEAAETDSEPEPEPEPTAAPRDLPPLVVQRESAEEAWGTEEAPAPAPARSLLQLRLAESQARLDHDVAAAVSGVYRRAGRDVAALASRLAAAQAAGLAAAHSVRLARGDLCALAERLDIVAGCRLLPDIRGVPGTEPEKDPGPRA
inactive: [1] -0.013 | filanesib -0.066 | zotarolimus -0.014 | idasanutlin -0.149 | alisertib 0.005 | [2] -0.018 | gefitinib 0.048 | [3] 0.058 | lapatinib -0.007 | pictilisib 0.126

ATP5IF1 (UniProt Q9UII2)
UniProt Q9UII2, sequence (Q9UII2 whole entry, looked up): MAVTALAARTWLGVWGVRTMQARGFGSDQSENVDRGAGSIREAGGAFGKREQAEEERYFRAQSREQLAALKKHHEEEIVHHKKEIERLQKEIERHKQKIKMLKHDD
inactive: [1] -0.02 | filanesib -0.067 | zotarolimus 0.004 | idasanutlin 0.093 | alisertib -0.062 | [2] 0.024 | gefitinib 0.013 | [3] 0.03 | lapatinib -0.043 | pictilisib -0.016

ARL3 (UniProt P36405)
inactive: [1] 0 | filanesib -0.017 | zotarolimus -0.006 | idasanutlin -0.062 | alisertib -0.076 | [2] -0.007 | gefitinib -0.018 | [3] 0.047 | lapatinib -0.03 | pictilisib 0.031

ACIN1 (UniProt Q9UKV3)
inactive: [1] 0.019 | filanesib 0.073 | zotarolimus 0.028 | idasanutlin 0.099 | alisertib -0.082 | [2] -0.062 | gefitinib 0.041 | [3] 0.006 | lapatinib 0.034 | pictilisib 0.03

ATP5ME (UniProt P56385)
UniProt P56385, sequence (P56385 whole entry, looked up): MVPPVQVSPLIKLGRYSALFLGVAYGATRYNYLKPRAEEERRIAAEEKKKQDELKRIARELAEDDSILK
inactive: [1] -0.023 | filanesib -0.053 | zotarolimus 0.002 | idasanutlin -0.024 | alisertib -0.027 | [2] -0.04 | gefitinib 0.021 | [3] 0.063 | lapatinib -0.001 | pictilisib 0.019

ANP32E (UniProt Q9BTT0)
inactive: [1] 0.027 | filanesib 0.011 | zotarolimus 0.066 | idasanutlin 0.061 | alisertib 0.045 | [2] -0.039 | gefitinib 0.021 | [3] -0.027 | lapatinib -0.011 | pictilisib 0.06

ATP13A2 (UniProt Q9NQ11)
inactive: [1] 0.053 | filanesib -0.134 | zotarolimus 0.023 | idasanutlin 0.027 | alisertib -0.143 | [2] 0.019 | gefitinib -0.005 | [3] 0.053 | lapatinib -0.005 | pictilisib 0.066

ATP2A3 isoform 2 (UniProt Q93084)
UniProt Q93084, sequence (Q93084 whole entry, looked up): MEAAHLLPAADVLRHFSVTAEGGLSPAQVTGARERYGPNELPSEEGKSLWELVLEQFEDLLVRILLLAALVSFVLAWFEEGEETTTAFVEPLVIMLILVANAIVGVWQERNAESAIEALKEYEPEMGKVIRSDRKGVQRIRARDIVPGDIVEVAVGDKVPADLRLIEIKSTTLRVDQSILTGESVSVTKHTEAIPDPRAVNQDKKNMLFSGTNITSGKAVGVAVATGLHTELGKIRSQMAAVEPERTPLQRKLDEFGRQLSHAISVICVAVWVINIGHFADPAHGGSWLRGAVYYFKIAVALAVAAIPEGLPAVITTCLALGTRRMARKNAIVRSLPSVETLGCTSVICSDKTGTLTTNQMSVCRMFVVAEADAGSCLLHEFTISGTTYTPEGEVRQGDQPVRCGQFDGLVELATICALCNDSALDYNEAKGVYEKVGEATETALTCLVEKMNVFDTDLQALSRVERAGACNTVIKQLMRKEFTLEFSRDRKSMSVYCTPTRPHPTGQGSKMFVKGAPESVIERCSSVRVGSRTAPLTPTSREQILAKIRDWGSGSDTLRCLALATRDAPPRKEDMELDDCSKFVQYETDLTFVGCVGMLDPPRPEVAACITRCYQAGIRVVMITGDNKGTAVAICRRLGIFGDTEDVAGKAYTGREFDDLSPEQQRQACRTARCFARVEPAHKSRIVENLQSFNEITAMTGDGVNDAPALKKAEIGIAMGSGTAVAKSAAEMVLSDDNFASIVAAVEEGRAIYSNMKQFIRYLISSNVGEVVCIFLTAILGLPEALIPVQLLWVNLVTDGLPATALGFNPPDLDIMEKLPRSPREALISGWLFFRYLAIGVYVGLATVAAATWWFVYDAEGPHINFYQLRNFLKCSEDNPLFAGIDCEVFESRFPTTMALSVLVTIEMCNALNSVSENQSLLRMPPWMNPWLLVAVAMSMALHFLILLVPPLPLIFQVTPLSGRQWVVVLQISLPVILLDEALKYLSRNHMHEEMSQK
inactive: [1] -0.016 | filanesib -0.118 | zotarolimus -0.009 | idasanutlin -0.027 | alisertib -0.082 | [2] -0.004 | gefitinib -0.029 | [3] 0.02 | lapatinib -0.002 | pictilisib 0.027

BRD3 (UniProt Q15059)
UniProt Q15059, sequence (Q15059 whole entry, looked up): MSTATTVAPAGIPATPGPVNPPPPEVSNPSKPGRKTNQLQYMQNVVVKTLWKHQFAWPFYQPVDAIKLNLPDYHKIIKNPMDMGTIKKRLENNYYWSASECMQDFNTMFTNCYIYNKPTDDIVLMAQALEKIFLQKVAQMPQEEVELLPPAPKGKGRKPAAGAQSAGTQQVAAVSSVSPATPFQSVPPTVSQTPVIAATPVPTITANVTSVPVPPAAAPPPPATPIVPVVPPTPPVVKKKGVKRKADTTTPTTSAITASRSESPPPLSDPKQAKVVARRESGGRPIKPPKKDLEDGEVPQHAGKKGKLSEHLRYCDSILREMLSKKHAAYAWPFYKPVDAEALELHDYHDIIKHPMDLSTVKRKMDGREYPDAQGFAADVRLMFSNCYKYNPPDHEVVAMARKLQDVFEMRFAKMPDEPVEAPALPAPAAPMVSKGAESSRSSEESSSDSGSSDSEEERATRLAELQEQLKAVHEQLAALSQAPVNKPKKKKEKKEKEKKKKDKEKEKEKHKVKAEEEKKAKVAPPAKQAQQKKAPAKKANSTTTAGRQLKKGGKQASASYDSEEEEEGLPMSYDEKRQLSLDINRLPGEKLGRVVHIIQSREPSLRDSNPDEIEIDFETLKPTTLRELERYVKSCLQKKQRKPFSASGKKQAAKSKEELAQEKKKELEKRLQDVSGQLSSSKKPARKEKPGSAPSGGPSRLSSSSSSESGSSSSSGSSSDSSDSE
inactive: [1] 0.027 | filanesib 0.297 | zotarolimus -0.077 | idasanutlin -0.012 | alisertib -0.035 | [2] 0.086 | gefitinib 0.227 | [3] -0.002 | lapatinib -0.057 | pictilisib 0.081

ACACB (UniProt O00763)
inactive: [1] -0.019 | filanesib 0.258 | zotarolimus 0.132 | idasanutlin -0.042 | alisertib -0.168 | [2] 0.039 | gefitinib -0.02 | [3] -0.371 | lapatinib 0.068 | pictilisib 0.038

AKAP8 (UniProt O43823)
inactive: [1] 0.026 | filanesib 0.035 | zotarolimus -0.105 | idasanutlin 0.052 | alisertib -0.046 | [2] -0.002 | gefitinib -0.049 | [3] 0.067 | lapatinib 0.014 | pictilisib 0.101

BYSL (UniProt Q13895)
inactive: [1] -0.033 | filanesib 0.078 | zotarolimus 0.065 | idasanutlin -0.057 | alisertib 0.022 | [2] 0.207 | gefitinib -0.03 | [3] -0.057 | lapatinib 0.032 | pictilisib -0.022

AUP1 (UniProt Q9Y679)
inactive: [1] -0.069 | zotarolimus -0.014 | idasanutlin -0.022 | alisertib -0.013 | [2] -0.163 | gefitinib -0.034 | [3] 0.022 | lapatinib -0.007 | pictilisib -0.059
active: filanesib -0.269

ACSL4 (UniProt O60488)
inactive: [1] 0.09 | filanesib -0.071 | zotarolimus -0.058 | idasanutlin -0.113 | alisertib -0.006 | [2] -0.105 | gefitinib 0.075 | [3] -0.053 | lapatinib 0.052 | pictilisib 0.052

AGPAT3 isoform 3 (UniProt Q9NRZ7)
inactive: [1] -0.083 | filanesib -0.106 | zotarolimus 0.048 | idasanutlin -0.149 | alisertib 0.012 | [2] 0.083 | gefitinib 0.012 | [3] 0.005 | lapatinib 0.004 | pictilisib -0.013
